The source of these data is PubChem BioAssay (EPA / NIEHS).

Each structure is given as a SMILES string. Calls of active or inactive are those of the source. The calls were made as follows: active = hit-call score of the fitted dose curve at least 0.9, where 1 is the maximum; inactive = score below 0.9.

Holding throughout (settings): mRNA level, 48 h; actives raise or lower the signal
Read-out in experiment [1]: Insulin Like Growth Factor 1 (IGF1), IGF1 (gene 3479)
The experiment is described as follows: LTEA_HepaRG_IGF1: Life Technologies and Expression Analysis (LTEA) Assay for Insulin Like Growth Factor 1 (IGF1) using HepaRG (AID 2283506). Put shortly:
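Differentiated HepaRG cells in serum-free induction medium, exposed 48 h in duplicate to 8 half-log concentrations up to 100 uM in 0.5% DMSO. IGF1 mRNA by Fluidigm qRT-PCR, normalised to ACTB, GAPDH and POLR2A.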

Read-out in experiment [2]: Intercellular Adhesion Molecule 1 (ICAM1), ICAM1 (gene 3383)
Put plainly: LTEA_HepaRG_ICAM1: Life Technologies and Expression Analysis (LTEA) Assay for Intercellular Adhesion Molecule 1 (ICAM1) using HepaRG (AID 2283507). The essentials:
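Differentiated human HepaRG cells in serum-free induction medium exposed 48 h in duplicate to 8 half-log concentrations (top 100 uM, 0.5% DMSO). ICAM1 mRNA quantified by TaqMan qRT-PCR, normalized to ACTB, GAPDH and POLR2A; bidirectional fitting versus DMSO.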

Read-out in experiment [3]: Insulin-like growth factor-binding protein 1 (IGFBP1), IGFBP1 (gene 3484)
Put plainly: LTEA_HepaRG_IGFBP1: Life Technologies and Expression Analysis (LTEA) Assay for Insulin-like growth factor-binding protein 1 (IGFBP1) using HepaRG (AID 2283508). Put shortly: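 HepaRG cells, plated 48 h then switched to serum-free induction medium, exposed in duplicate for 48 h to 8-point half-log series from 100 uM in 0.5% DMSO. mRNA measured by qRT-PCR, normalized to ACTB/GAPDH/POLR2A; bidirectional fit versus DMSO.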

Read-out in experiment [4]: Interleukin 6 (IL6), IL6 (gene 3569)
The experiment is described as follows: LTEA_HepaRG_IL6: Life Technologies and Expression Analysis (LTEA) Assay for Interleukin 6 (IL6) using HepaRG (AID 2283509). Put shortly: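 HepaRG cells exposed in duplicate for 48 h to eight half-log concentrations, top 100 uM, in 0.5% DMSO serum-free induction medium. mRNA measured by qRT-PCR, normalized to ACTB, GAPDH and POLR2A. Bidirectional fit versus DMSO.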

Read-out in experiment [5]: Interleukin 6 Receptor (IL6R), IL6R (gene 3570)
The experiment is described as follows: LTEA_HepaRG_IL6R: Life Technologies and Expression Analysis (LTEA) Assay for Interleukin 6 Receptor (IL6R) using HepaRG (AID 2283510).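 As to AC50: TaqMan qRT-PCR signal normalized to ACTB GAPDH and POLR2A housekeeping genes.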 Put shortly: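 Differentiated HepaRG cells, plated 48 h, then exposed in duplicate for 48 h in serum-free induction medium to 8 half-log concentrations (top 100 uM, 0.5% DMSO). IL6R mRNA measured by TaqMan qRT-PCR, normalized to ACTB/GAPDH/POLR2A; bidirectional fit vs DMSO.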

Read-out in experiment [6]: Potassium channel subfamily K member 1 (KCNK1), KCNK1 (gene 3775)
Put plainly: LTEA_HepaRG_KCNK1: Life Technologies and Expression Analysis (LTEA) Assay for Potassium channel subfamily K member 1 (KCNK1) using HepaRG (AID 2283511). Put shortly: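 Differentiated HepaRG cells, 48 h exposure in serum-free induction medium with 0.5% DMSO; 8 concentrations, half-log from 100 uM, duplicate. KCNK1 mRNA by qRT-PCR, normalized to ACTB, GAPDH, POLR2A; bidirectional fit vs DMSO.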

Read-out in experiment [7]: Keratin 19 (KRT19), KRT19 (gene 3880)
The experiment is described as follows: LTEA_HepaRG_KRT19: Life Technologies and Expression Analysis (LTEA) Assay for Keratin 19 (KRT19) using HepaRG (AID 2283512). The essentials: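 Differentiated HepaRG cells in serum-free induction medium, exposed 48 h in duplicate to 8 half-log concentrations up to 100 uM in 0.5% DMSO. KRT19 mRNA by qRT-PCR, normalized to ACTB, GAPDH, POLR2A; bidirectional fit vs DMSO.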

Read-out in experiment [8]: JUN Transcription Factor, JUN (gene 3725)
The experiment is described as follows: LTEA_HepaRG_JUN: Life Technologies and Expression Analysis (LTEA) Assay for JUN Transcription Factor using HepaRG (AID 2283513). Put shortly:
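HepaRG cells, 48 h post-plating, exposed 48 h in serum-free induction medium to 8-point half-log series (top 100 uM, 0.5% DMSO), duplicate; mRNA by qRT-PCR (TaqMan, Fluidigm), normalized to ACTB/GAPDH/POLR2A; bidirectional fit vs DMSO.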

Read-out in experiment [9]: Lipase C (LIPC), LIPC (gene 3990)
The experiment is described as follows: LTEA_HepaRG_LIPC: Life Technologies and Expression Analysis (LTEA) Assay for Lipase C (LIPC) using HepaRG (AID 2283514). Put shortly: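 HepaRG cells, 48 h after plating, treated in duplicate for 48 h in serum-free induction medium over 8 half-log concentrations from 100 uM, 0.5% DMSO. LIPC mRNA by TaqMan qRT-PCR normalized to ACTB/GAPDH/POLR2A; bidirectional fit versus DMSO.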

Read-out in experiment [10]: Lipoprotein lipase (LPL), LPL (gene 4023)
Put plainly: LTEA_HepaRG_LPL: Life Technologies and Expression Analysis (LTEA) Assay for Lipoprotein lipase (LPL) using HepaRG (AID 2283515). The essentials: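 Differentiated HepaRG cells, plated 48 h, then exposed 48 h in serum-free induction medium to 8 concentrations (top 100 uM, half-log steps) in 0.5% DMSO, duplicate. LPL mRNA measured by qRT-PCR, normalized to ACTB, GAPDH and POLR2A.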

Read-out in experiment [11]: matrix metalloproteinase-10 (MMP10), MMP10 (gene 4319)
The experiment is described as follows: LTEA_HepaRG_MMP10: Life Technologies and Expression Analysis (LTEA) Assay for matrix metalloproteinase-10 (MMP10) using HepaRG (AID 2283517). Put shortly: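 Differentiated HepaRG cells in serum-free induction medium exposed 48 h in duplicate to 8-point half-log series up to 100 uM in 0.5% DMSO. mRNA quantified by qRT-PCR, normalised to ACTB, GAPDH, POLR2A; bidirectional fit versus DMSO.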

Read-out in a further experiment: MYC, MYC (gene 4609)
Put plainly: LTEA_HepaRG_MYC: Life Technologies and Expression Analysis (LTEA) Assay for MYC using HepaRG (AID 2283518). Put shortly:
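Differentiated HepaRG cells exposed 48 h in serum-free induction medium to 8 concentrations (top 100 uM, half-log steps; 0.5% DMSO), duplicate. MYC mRNA measured by Fluidigm qRT-PCR, normalized to ACTB, GAPDH, POLR2A; bidirectional fit versus DMSO.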

Read-out in experiment [12]: Paternally Expressed 10 (PEG10), PEG10 (gene 23089)
Put plainly: LTEA_HepaRG_PEG10: Life Technologies and Expression Analysis (LTEA) Assay for Paternally Expressed 10 (PEG10) using HepaRG (AID 2283520). Put shortly: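 Differentiated HepaRG cells exposed 48 h in serum-free induction medium to eight half-log concentrations topping at 100 uM, 0.5% DMSO, in duplicate. PEG10 mRNA quantified by TaqMan qRT-PCR, normalized to ACTB, GAPDH and POLR2A; bidirectional fit versus DMSO.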

Read-out in experiment [13]: Nuclear factor NF-kappa-B p105 subunit (Homo sapiens) (UniProt P19838)
The experiment is described as follows: LTEA_HepaRG_NFKB1: Life Technologies and Expression Analysis (LTEA) Assay for Nuclear Factor Kappa B Subunit 1 (NFKB1) using HepaRG (AID 2283521).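 As to outcome: TaqMan qRT-PCR transcript normalised to ACTB GAPDH and POLR2A housekeeping genes.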 The essentials:
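NFKB1 transcript was measured by TaqMan qRT-PCR on Fluidigm arrays, normalised to three housekeeping genes and fitted in both directions against 0.5% DMSO. HepaRG cells were dosed in duplicate for 48 h in serum-free induction medium, eight half-log steps from 100 uM.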

Read-out in experiment [14]: Protein phosphatase 2A (PPP2R4), PTPA (gene 5524)
Put plainly: LTEA_HepaRG_PPP2R4: Life Technologies and Expression Analysis (LTEA) Assay for Protein phosphatase 2A (PPP2R4) using HepaRG (AID 2283522). Put shortly: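 Differentiated human HepaRG cells in serum-free induction medium were exposed 48 h to 8 concentrations (top 100 µM, half-log steps, duplicate) in 0.5% DMSO. PPP2R4 mRNA was measured by TaqMan qRT-PCR, normalised to ACTB, GAPDH and POLR2A, and fitted bidirectionally versus DMSO.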

Read-out in experiment [15]: Phosphatase and tensin (PTEN), PTEN (gene 5728)
Put plainly: LTEA_HepaRG_PTEN: Life Technologies and Expression Analysis (LTEA) Assay for Phosphatase and tensin (PTEN) using HepaRG (AID 2283523). The essentials: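 HepaRG cells, 48 h after plating, exposed in duplicate for 48 h in serum-free induction medium to 8 half-log concentrations up to 100 uM (0.5% DMSO). PTEN mRNA by qRT-PCR, normalized to ACTB, GAPDH, POLR2A; bidirectional fit versus DMSO.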

Read-out in experiment [16]: solute carrier (SLC22A1), SLC22A1 (gene 6580)
The experiment is described as follows: LTEA_HepaRG_SLC22A1: Life Technologies and Expression Analysis (LTEA) Assay for solute carrier (SLC22A1) using HepaRG (AID 2283524). Put shortly: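 Differentiated human HepaRG cells in serum-free induction medium, exposed 48 h in duplicate to 8-point half-log series from 100 µM top in 0.5% DMSO. SLC22A1 mRNA by TaqMan qRT-PCR normalized to ACTB, GAPDH, POLR2A; bidirectional fit versus DMSO.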

Read-out in experiment [17]: Pyruvate Dehydrogenase Kinase 4 (PDK4), PDK4 (gene 5166)
The experiment is described as follows: LTEA_HepaRG_PDK4: Life Technologies and Expression Analysis (LTEA) Assay for Pyruvate Dehydrogenase Kinase 4 (PDK4) using HepaRG (AID 2283525). Put shortly: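 HepaRG cells plated 48 h, then switched to serum-free induction medium and exposed in duplicate for 48 h to 8 half-log concentrations from 100 uM in 0.5% DMSO. PDK4 mRNA measured by qRT-PCR, normalized to ACTB, GAPDH and POLR2A; bidirectional fit versus DMSO.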

Read-out in experiment [18]: matrix metalloproteinase-3 (MMP3), MMP3 (gene 4314)
The experiment is described as follows: LTEA_HepaRG_MMP3: Life Technologies and Expression Analysis (LTEA) Assay for matrix metalloproteinase-3 (MMP3) using HepaRG (AID 2283519). The essentials: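 HepaRG cells (~100,000/well) in serum-free induction medium were dosed in duplicate for 48 h with an 8-point half-log series from 100 uM, 0.5% DMSO. MMP3 mRNA was quantified by Fluidigm TaqMan qRT-PCR, normalized to three housekeeping genes.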

Chain of Nuclear factor NF-kappa-B p105 subunit (Homo sapiens) (P19838 whole entry, looked up): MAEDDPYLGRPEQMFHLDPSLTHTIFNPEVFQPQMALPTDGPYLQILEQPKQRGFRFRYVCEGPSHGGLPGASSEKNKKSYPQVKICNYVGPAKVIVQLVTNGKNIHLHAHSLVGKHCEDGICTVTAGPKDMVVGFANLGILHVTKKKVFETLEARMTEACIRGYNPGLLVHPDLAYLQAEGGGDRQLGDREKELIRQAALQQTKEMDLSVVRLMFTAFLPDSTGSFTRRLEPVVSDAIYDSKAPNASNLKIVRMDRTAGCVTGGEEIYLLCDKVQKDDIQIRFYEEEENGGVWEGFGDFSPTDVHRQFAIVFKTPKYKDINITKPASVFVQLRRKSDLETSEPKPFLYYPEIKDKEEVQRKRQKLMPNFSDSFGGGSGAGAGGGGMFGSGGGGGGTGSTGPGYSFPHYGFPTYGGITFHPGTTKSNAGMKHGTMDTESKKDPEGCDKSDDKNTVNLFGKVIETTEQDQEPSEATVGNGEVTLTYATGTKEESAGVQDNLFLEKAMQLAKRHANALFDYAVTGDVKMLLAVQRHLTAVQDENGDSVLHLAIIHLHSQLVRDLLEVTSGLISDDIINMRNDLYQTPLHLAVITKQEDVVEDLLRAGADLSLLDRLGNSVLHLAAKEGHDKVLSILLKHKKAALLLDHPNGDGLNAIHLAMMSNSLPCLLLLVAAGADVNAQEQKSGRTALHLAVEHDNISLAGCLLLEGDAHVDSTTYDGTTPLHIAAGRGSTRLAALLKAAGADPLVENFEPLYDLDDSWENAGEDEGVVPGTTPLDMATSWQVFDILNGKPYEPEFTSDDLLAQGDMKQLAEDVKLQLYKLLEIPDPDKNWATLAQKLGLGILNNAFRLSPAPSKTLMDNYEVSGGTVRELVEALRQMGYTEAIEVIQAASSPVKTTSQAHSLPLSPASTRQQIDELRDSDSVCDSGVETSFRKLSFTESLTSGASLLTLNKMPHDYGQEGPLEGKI

As to `c1ccc2n[nH]nc2c1`, the outcome in experiment [1], in experiment [2], in [3], in experiment [4], in experiment [5] and in experiment [6] was inactive. Besides, the outcome in experiment [7] is “inactive”; in experiment [8], “inactive”; in experiment [9], “inactive”; in experiment [10], “inactive”; in [11], “inactive”; with MYC, MYC (gene 4609) it was “inactive”. The call in [12], in [13], in [14], in experiment [15], in [16] and in experiment [17] was inactive.

Take `O=C(O)Cc1cc(I)c(Oc2ccc(O)c(I)c2)c(I)c1`: the AC50 (commonly the concentration at which the activity in the assay is half-maximal) in experiment [1] was 93.7 µM (active); in experiment [2], 64.4 µM (active); in experiment [3], 71.1 µM (active); in [4] it was 80.4 µM (active); in [5], 42.7 µM (active); in experiment [6], 64.3 µM (active). In addition, the AC50 in experiment [8] is 80.7 µM (active); in experiment [9], 88.5 µM (active); in [10], 65.7 µM (active); in experiment [11], 81 µM (active); in experiment [12], 0.558 µM (active); in experiment [13], 71.8 µM (active). Moreover, the AC50 in [16] was 78.8 µM (active); in experiment [17], 0.00367 µM (active). In addition, the outcome in experiment [18], in experiment [14] and in experiment [15] was inactive.

Consider `OC12N=C(c3ccccc3)SC1Cc1cc(Cl)ccc12` (stereo unspecified), for which the AC50 in [1] was 13.3 µM (active); in experiment [3], 13 µM (active); in experiment [5], 1.78 µM (active); in experiment [9], 17 µM (active); in experiment [10] it was 1.52 µM (active); in [11], 72.8 µM (active). Further, the AC50 was 16.1 µM (active) in the experiment with MYC, MYC (gene 4609); 11.8 µM (active) in [12]; 40.5 µM (active) in experiment [16]; 8.96 µM (active) in experiment [17]. Further, the outcome in [2], in [4], in [6], in [8], in experiment [14] and in experiment [15] was inactive.
